DUSP3 inh: VHR1 phosphatase inhibitors, primary screen, biochemical, colorimetric, HTS; Dual specificity protein phosphatase 3 (Homo sapiens), P51452; recombinant VHR phosphatase, colorimetric substrate read-out; inhibition, % at 20 µM; hit rate 0.7% among 50,000; in the data active means inhibition above about 60%
Target sequence (P51452 whole entry, looked up): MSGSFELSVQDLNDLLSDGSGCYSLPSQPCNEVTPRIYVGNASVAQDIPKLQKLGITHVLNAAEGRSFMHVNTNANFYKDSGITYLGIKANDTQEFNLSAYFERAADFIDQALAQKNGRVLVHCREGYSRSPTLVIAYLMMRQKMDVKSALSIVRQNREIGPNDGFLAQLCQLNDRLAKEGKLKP
* marks the source's active call; other numbers are inactive results. The full list was thinned out, with hits kept by preference.

SMILES	DUSP3 inh
O=C1NC(=S)NC(=O)C1=Cc1ccc(-c2ccc([N+](=O)[O-])cc2Br)o1	64.2*
O=C(O)CCN1C(=O)/C(=C/c2ccc(-c3ccc([N+](=O)[O-])cc3)o2)SC1=S	-6.1
CCc1cc(C)cc(OCCOc2ccc(/C=N/n3cnnc3)cc2)c1	46.4
O=C(NC(=S)Nc1cc([N+](=O)[O-])ccc1Cl)c1ccc(Cl)cc1	-10.8
O=C(Nc1ccc2nn(-c3ccc(F)cc3)nc2c1)c1ccc(Br)o1	-0.3
O=C1C(=Cc2ccccc2)C(=O)c2ccccc21	-17.9
CCOc1ccc(-n2c(O)c(C=Nc3ccc(C)cc3)c(=O)[nH]c2=O)cc1	2.3
NS(=O)(=O)c1cccc(NC(=O)c2ccc(-c3cccc(Cl)c3)o2)c1	-0.6
Cc1cc(C)n(-c2nc(-c3ccccc3)cc(-c3ccc(F)cc3)n2)n1	5.9
O=C1NC(=O)N(c2ccccc2)C(=O)/C1=C\c1cccn1-c1ccc([N+](=O)[O-])cc1	24.7
COc1ccc(S(=O)(=O)Nc2ccc(C)cc2C)cc1Br	3.5
COC(=O)C1=C(C)NC(=O)CC1c1ccc(Cl)c(Cl)c1 (centres undefined)	-26.0
COc1cccc(/C=C2\SC(N3CCCC3)=NC2=O)c1	37.8
O=C1/C(=C\c2ccc(-c3ccc([N+](=O)[O-])cc3)o2)SC(=S)N1c1ccc(O)cc1	59.2
COCC(C)NCc1cc(OC)c(OC)cc1OC (centres undefined)	-3.6
Cc1ccc(N2C(=O)C=CC2=O)c(Br)c1	55.0
CCOC(=O)C1=C(O)/C(=C/c2ccccc2)SC1=Nc1ccccc1	-1.6
O=C(Cc1ccccc1)Nc1sc2c(c1C(=O)Nc1ccc(Cl)cc1)CCC2	-13.8
C(=N\n1cnnc1)/c1ccc(OCCOc2ccc(C3CCCCC3)cc2)cc1	105.7*
Cc1ccc(/C(N)=N/OC(=O)c2cccc(Br)c2)cc1	-9.9
O=C(Nc1ccc([N+](=O)[O-])cc1)C1C2C3CCC(C3)C12 (centres undefined)	84.4*
Cc1cccc(NC(=O)CC2S/C(=N\N=C3/CCCc4ccccc43)NC2=O)c1C (centres undefined)	-17.5
CN1C(=O)NC(=O)/C(=C\c2cc(Cl)c(O)c(Cl)c2)C1=O	5.3
Cc1cccc(NC(=O)C2C3C=CC(C4CC34)C2C(=O)O)c1C (centres undefined)	100.3*
Cc1ccccc1NC(=O)c1c(NC(=O)C(C)(C)C)sc2c1CCCC2	-2.3
SMILES	DUSP3 inh
Cc1nc2ccccc2n1S(=O)(=O)c1ccc(Cl)cc1Br	-26.2
O=C(Nc1ccc([N+](=O)[O-])cc1)C1C(c2ccccc2)=C1c1ccccc1	-0.9
O=C1NC(=S)N(c2ccc(F)cc2)C(=O)/C1=C/c1cc(Cl)c(O)c(Cl)c1	78.5*
COc1cccc(/C=C2/SC(=S)N(CCC(=O)Nc3ccc(O)cc3)C2=O)c1	5.1
COc1ccc(/C=C2\SC(=S)N(CCC(=O)OC3CCCCC3)C2=O)cc1	-6.7
Cc1ccc(/C=C2\SC(=S)N(CCS(=O)(=O)O)C2=O)cc1	63.2*
Cc1cc(Br)c(-c2ccc(/C=C3/NC(=S)NC3=O)o2)cc1C	91.1*
COc1ccc(C2CC(=O)C3=C(C2)Nc2ccccc2NC3c2coc3c(Cl)cc(Cl)cc3c2=O)cc1 (centres undefined)	105.2*
COC(=O)c1cc(C(=O)NC2CCCCCC2)cc([N+](=O)[O-])c1	-19.4
CCOc1cc(/C=N/n2cnnc2)ccc1OCCOc1cccc(C)c1	-3.3
CCOc1ccc(N2C(=O)CC(N3CCCCC3)C2=O)cc1 (centres undefined)	102.2*
Cc1ccc(C(C)C)c(OCCOc2ccc(/C=N/n3cnnc3)cc2)c1	-17.4
C=CCN1C(=O)/C(=C\c2cn(Cc3ccc([N+](=O)[O-])cc3)c3ccccc23)C(=O)NC1=S	82.9*
COc1ccc(C2CC(=O)C3=C(C2)Nc2ccccc2NC3c2ccccc2Cl)cc1 (centres undefined)	2.1
O=C(O)C1C2C=CC(C3CC23)C1C(=O)NCc1ccccc1 (centres undefined)	-7.2
COc1cccc(N2C(=O)CC(N3CCC(C)CC3)C2=O)c1 (centres undefined)	-5.4
CCOC(=O)C1=C(O)/C(=C/N(C)C)SC1=Nc1cccc2ccccc12	19.6
C(=N\n1cnnc1)/c1cn(CCOc2ccc(C3CCCCC3)cc2)c2ccccc12	8.5
O=[N+]([O-])c1ccc(/C=N/Nc2c(Cl)cc(Cl)cc2Cl)cc1	-25.7
O=C(O)C1C2CCCC1C2c1ccccc1 (centres undefined)	100.8*
COc1ccc(C=Nc2ccc(C)c(F)c2)cc1OC	9.6
Cc1cccc(NC(=O)C2C(c3ccccc3)C2(Cl)Cl)c1C (centres undefined)	-10.9
CCn1cc(/C=C2\C(=O)NC(=O)N(c3ccccc3)C2=O)c2ccccc21	-0.9
CCn1c2ccccc2c2cc(CN3CCNCC3)ccc21	6.3
CCOc1ccc(N2C(=O)CC(N3CCC(C(N)=O)CC3)C2=O)cc1 (centres undefined)	-20.9
SMILES	DUSP3 inh
O=c1c2ccccc2[nH]c(=S)n1Cc1ccccc1	-7.7
O=C1NC(=S)N(c2ccccc2)C(=O)/C1=C/c1ccc(O)c(Cl)c1	-34.2
COc1ccc(N2C(=O)C=CC2=O)cc1	32.3
CC1=C(C(=O)OCCc2ccccc2)C(c2ccccc2Cl)CC(=O)N1 (centres undefined)	-8.4
NC(=O)c1c(NC(=O)C2C3C=CC(C3)C2C(=O)O)sc2c1CCCC2 (centres undefined)	-40.7
COc1ccc(-c2cc(O)c3c(C)oc(C)c3c(=O)c2)cc1OC	-4.3
Cc1ccc(-c2ccc(C=C3C(=O)NC(=S)NC3=O)o2)c(Br)c1	22.4
CCOc1ccc(N2C(=O)CC(N3CCC(C(N)=O)(N4CCCCC4)CC3)C2=O)cc1 (centres undefined)	-35.5
COc1cccc(N2C(=O)CC(N3CCCCC3)C2=O)c1 (centres undefined)	101.2*
CC1=CC(C)(C)Nc2ccc(OC(=O)C3CCCO3)cc21 (centres undefined)	-8.5
O=C1NC(=S)N(c2ccc(Cl)cc2)C(=O)/C1=C\c1ccc(-c2cccc(C(=O)O)c2)o1	-7.4
Cc1cc(/C=N\NC(=O)c2ccco2)c(C)n1-c1cccc(Cl)c1	7.7
O=C1NC(=S)N/C1=C\c1ccc(-c2cc([N+](=O)[O-])ccc2Br)o1	-14.4
CCN1C(=O)/C(=C\c2cccc([N+](=O)[O-])c2)C(C(=O)OC)=C1C	4.9
O=C(CN1C(=O)c2ccc([N+](=O)[O-])cc2C1=O)N1CCCCC1	24.0
C=CCN1C(=O)/C(=C\c2ccc(-c3ccccc3[N+](=O)[O-])o2)C(=O)NC1=S	87.8*
C=CCN1C(=O)/C(=C\c2cccn2-c2ccc([N+](=O)[O-])cc2)C(=O)NC1=S	80.0*
Cc1c(C(=O)Nc2cccc(C(=O)O)c2)cccc1[N+](=O)[O-]	-28.4
CN1CCN(CC(O)COc2ccc(C(C)(C)C)cc2)CC1 (centres undefined)	-3.1
COc1ccc(C2CC(=O)C3=C(C2)Nc2ccccc2NC3c2cc3c(cc2Cl)OCO3)cc1 (centres undefined)	-16.9
O=C(O)C1C2C=CC(C3CC23)C1C(=O)Nc1ccccc1Cl (centres undefined)	-2.8
COc1ccc(CN2CCN(C(=O)c3cccc(Cl)c3)CC2)c(OC)c1	-14.8
CCOc1ccc(N2C(=O)/C(=C\c3cccc(OC)c3OC)C(C(=O)OC)=C2C)cc1	-17.2
CCOc1cc(/C=N\n2cnnc2)ccc1OCCOCCOc1ccc(C)cc1	-6.7
COc1ccc(Cl)cc1NC(=O)c1cccc(F)c1	0.5
O=C1NC(=S)N(c2ccc(Br)cc2)C(=O)/C1=C/c1ccc(-c2ccc(C(=O)O)cc2)o1	78.5*

Compound activity as filed in PubChem BioAssay.
